DT40 TDP1 CPT: qHTS for Inhibitors of human tyrosyl-DNA phosphodiesterase 1 (TDP1): qHTS in cells in presence of CPT | chicken DT40 Tdp1-/-;hTDP1 cells + 20 nM CPT, ATP luminescence, 48 h | Potency, µM (doses to about 46.2 µM), without a hit: at the highest dose activity change, negative = growth inhibition, most hits filed as inhibitors | actives 12% (n = 420,000); also: % is scaled to controls: 0 for no effect and ±100 for the full control effect; nearly all actives have a fitted effect of over 55% in size
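Cell growth measured by CellTiter-Glo luminescence after a minimum 48 h, 37 C compound exposure with 20 nM CPT in Tdp1-knockout DT40 cells stably expressing hTDP1, seeded 400/well; qHTS titration format.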
DT40 TDP1 no CPT: qHTS for Inhibitors of human tyrosyl-DNA phosphodiesterase 1 (TDP1): qHTS in cells in absence of CPT; DT40 Tdp1-/- hTDP1 cells, no CPT, ATP luminescence, 48 h; Potency, µM (series often up to 46.2 µM), for inactives: at the highest dose activity change, negative = growth inhibition, most hits filed as inhibitors; actives 15% (n = 420,000); also: % is scaled to controls: 0 for no effect and ±100 for the full control effect; nearly all actives have a fitted effect of over 55% in size
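No-CPT arm: Tdp1-/-;hTDP1 DT40 cells (400/well) plus compounds, incubated ≥48 hr at 37 °C. Readout CellTiter-Glo luminescence.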
TDP1 inh: qHTS Assay for Inhibitors of Tyrosyl-DNA Phosphodiesterase (TDP1) | Potency, µM (highest dose often 130 µM), for the others: at the highest dose activity change, negative = inhibition, usual class: inhibitors | actives 0.28% (n = 350,000) | recombinant TDP1, AlphaScreen DNA substrate cleavage; also: % is scaled to controls: 0 for no effect and ±100 for the full control effect; nearly all actives have a fitted effect of over 40% in size
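Steps: enzyme plus compound, 15 min RT; add biotin/phosphotyrosine-FITC oligonucleotide (15 nM final), react 5 min; add donor/acceptor beads (10 ug/ml final), 10 min; read AlphaScreen. Tdp1 at 1 nM final.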
ClpP mod: qHTS Assay for Activators of ClpP. purified B. subtilis ClpP, FRET peptide cleavage, 20 min. Potency, µM (top dose mostly 57.5 µM), inactives show at the top dose activity change, negative = active. actives 1.9% (n = 340,000); active = well fitted falling curve with a large enough effect; inconclusive = small, poorly fitted or top-dose-only effect; inactive = no such curve, though single readings can be large or run the other way; also: the source files actives as falling curves though it sought activators and does not explain the sign; nearly all actives have a fitted effect of over 65% in size
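Buffer: 100 mM Tris/HCl pH8, 100 mM KCl, 0.05% low protease BSA, 2.5% glycerol, 0.01% Tween-20. ClpP 10 microg/mL final; 20 min RT; delta FRET normalized to ADEP and DMSO controls.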
Starred values were filed as active, the others as inactive; ? = inconclusive; nt = not tested or not shown; [ ] = dose if it differs, or a comment. Sampled rows, rich in hits. Any-hit rate of the full collection: about 17%. Unless noted, calls follow the shape of the dose curve; as a rule, active = well fitted curve in the direction sought with a large enough effect; inconclusive = small, poorly fitted or top-dose-only effect, or another doubt; inactive = no such curve, though single readings can be large; an effect the other way counts as inactive or inconclusive. Potency is read from the fitted curve at half-maximal effect.

SMILES	DT40 TDP1 CPT	DT40 TDP1 no CPT	TDP1 inh	ClpP mod
O=[N+]([O-])c1ccc(CSc2ncnc3c2ncn3[C@@H]2O[C@H](CO)[C@@H](O)[C@H]2O)cc1	?	13µM*	nt	-3%
Cn1cc(C(=O)N2CCc3ccccc32)cn1	-2%	1%	-2%	2%
COc1cc(NC(=O)Cn2c(=O)n(CC3CCC(C(=O)NCCc4ccccc4)CC3)c(=O)c3ccccc32)cc(OC)c1 (centres undefined)	12µM*	?	2%	?
CCN(CCCNC(=O)CSc1cc(=O)n(CC)c2ccccc12)c1cccc(C)c1	21µM*	21µM*	12%	-4%
CCCc1c(-c2ccc(Cl)cc2)ncn1CCc1ccccc1OC	6.5µM*	5.8µM*	nt	-2%
CC1=NNC(=O)C1CC(=O)N/N=C/C(Br)=C/c1ccccc1 (centres undefined)	21µM*	21µM*	6%	0%
COc1cc(OC)c(S(=O)(=O)Nc2ccc(C(=O)O)cc2)cc1S(=O)(=O)Nc1ccc(C(=O)O)cc1	3%	-10%	5%	nt
CC(=O)c1ccc(N2CCN(c3ncnc4c3nc3n4CCCC3)CC2)cc1	?	?	5%	-1%
COc1ccc(S(=O)(=O)N(C)C)cc1NC(=O)c1ccc(OCC2CCCO2)cc1 (centres undefined)	-15%	-25%	nt	0%
COc1ccccc1N(C)C(=O)c1cc(S(=O)(=O)N2CCCC2)cn1C	1%	-9%	nt	-11%
O=S(=O)(Nc1cccc(Cl)c1)c1ccc(-n2cccn2)cc1	-29%	?	nt	-2%
Cc1cccc(C)c1NC(=O)CSc1nnc(CCCCCNC(=O)OC(C)(C)C)o1	15µM*	13µM*	3%	-2%
O=c1[nH]cnc2c1ncn2[C@@H]1O[C@H](COS(=O)(=O)O)[C@@H](O)[C@H]1O	3.7µM*	?	1%	1%
O=C(C1=C[C@@H](c2coc3ccccc3c2=O)C[C@@H](OCc2ccc(CO)cc2)O1)N1CCN(Cc2ccc3c(c2)OCO3)CC1	21µM*	15µM*	8%	-3%
CC(C)(C)OC(=O)N1CCC2(CC1)Oc1ccc(Cl)cc1C(=O)C21CC(c2ccc(Cl)cc2)=NO1 (centres undefined)	?	?	nt	-3%
COc1cc(C)c(CNC2CCCCC2)cc1C	-2%	-15%	-4%	0%
CCCCOC(=O)c1ccc(NC(=O)/C(C#N)=C/c2ccc(-c3ccccc3)o2)cc1	16µM*	16µM*	-2%[12.3 µM]	1%
COc1ccc(-n2c(SCC(=O)Nc3ccc(Br)cc3)nc(O)cc2=O)cc1	2%	-11%	nt	25µM*
CN(C)CCCNC(=O)c1cc(S(=O)(=O)N2CCOCC2)ccc1F	9%	-4%	-7%	-10%
COc1cc(OC)cc(C(=O)NCCOc2ccccc2)c1	-18%	-5%	3%	-2%
Cc1cc(NS(=O)(=O)c2ccc(NC(=O)Cc3ccc(Cl)c(Cl)c3)cc2)no1	-15%	-22%	0%	nt
C=C1[C@@H]2CC[C@@H](C2)C1(C)C	14%	-9%	nt	nt
Cc1ccc(C)c(NC(=O)c2cccc(Oc3ccc([N+](=O)[O-])cc3Cl)c2)c1	?	16µM*	3%	0%
Cc1ccccc1CN1C(=O)c2ccccc2S(=O)c2ccc(C(=O)NCc3ccco3)cc21 (centres undefined)	?	?	1%	0%
N#CC1=C(N)SC(N)=C(C#N)C1c1ccc(C(F)(F)F)cc1	nt	nt	7%	nt
CCc1ccc(C(O)c2ncc(-c3cccc4ccccc34)[nH]2)cc1 (centres undefined)	?	16µM*	nt	5%
O=c1n(Cc2ccc(F)cc2Cl)c2ccccc2c2nc(-c3ccccc3)nn12	-4%	0%	-2%	-1%
CN(C)CCC(=O)N1C/C(=C/c2ccccc2)C(=O)/C(=C\c2ccccc2)C1	1.8µM*	1.8µM*	nt	35µM*
CCOC(=O)C1Nc2ccc(C(F)(F)F)cc2C2c3ccccc3CC12 (centres undefined)	18µM*	16µM*	nt	1%
Cn1c(=O)[nH]c(=O)c2c1nc(SCC(O)CCl)n2Cc1ccccc1 (centres undefined)	12µM*	?	3%	-1%
